Laboratory results: PubChem BioAssay (NCI)
This is part of a sample that, as a whole, favours compounds with a hit. Of some 83,000 tested, about 20% had one in any assay.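 For each line, cells grew in 96-well plates with the test compound present at a single concentration for 48 hours.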 A number with no mark means an inactive call. Active and inactive are the calls of the source. How the source made its calls: active means growth percent below 10; inactive means the rest.

Experiments:
Assay in all cases: NCI-60 one-dose screen, 48 h (100 = growth as untreated, 0 = no growth, -100 = all killed)
Settings in all cases: 10 µM unless noted
BT-549 breast = tested on: BT-549 breast
MDA-MB-435 melanoma = tested on: MDA-MB-435 melanoma
SW-620 colon = tested on: SW-620 colon
MCF7 breast = tested on: MCF7 breast
HCT-116 colon = tested on: HCT-116 colon
HCC-2998 colon = tested on: HCC-2998 colon
KM12 colon = tested on: KM12 colon

COc1ccc2nc(NC(=O)c3cc(-c4ccc(F)cc4)n4nc(-c5ccccc5)cc4n3)sc2c1
growth (BT-549 breast): 53.5%
growth (MDA-MB-435 melanoma): 96.2%
growth (SW-620 colon): 94.7%
growth (MCF7 breast): 86.8%
growth (HCT-116 colon): 61.5%
growth (HCC-2998 colon): 98.6%
growth (KM12 colon): 74.1%

O=C(O)c1ccc(NC(=O)c2ccc(Nc3ccnc(C(F)(F)F)c3)cc2)cc1
growth (BT-549 breast): 109%
growth (MDA-MB-435 melanoma): 104%
growth (SW-620 colon): 105%
growth (MCF7 breast): 100%
growth (HCT-116 colon): 104%
growth (HCC-2998 colon): 103%
growth (KM12 colon): 93.2%

CC(C)C/C(=N\NC(=O)c1ccncc1)c1cc(Cl)ccc1O
growth (BT-549 breast): -1.24% (active)
growth (MDA-MB-435 melanoma): 32.4%
growth (SW-620 colon): 31.1%
growth (MCF7 breast): 5.38% (active)
growth (HCT-116 colon): 0.442% (active)
growth (HCC-2998 colon): 28.1%
growth (KM12 colon): 25.8%

CCCn1cnc2c1c(=O)n(CCCCC(C)=O)c(=O)n2C
growth (BT-549 breast): 103%
growth (MDA-MB-435 melanoma): 117%
growth (SW-620 colon): 97.7%
growth (MCF7 breast): 92.6%
growth (HCT-116 colon): 96.8%
growth (HCC-2998 colon): 100%
growth (KM12 colon): 114%

CC(C)COCC(CN(Cc1ccccc1)c1ccccc1)N1CCCC1 (centres undefined)
growth (BT-549 breast): 62.2%
growth (MDA-MB-435 melanoma): 72.4%
growth (SW-620 colon): 70.1%
growth (MCF7 breast): 45.8%
growth (HCT-116 colon): 36.7%
growth (HCC-2998 colon): 44.8%
growth (KM12 colon): 56.2%

C=C(C[C@@](O)(C(=O)Oc1ccccc1)C(=O)C1CCCCC1)c1ccccc1
growth (BT-549 breast): 105%
growth (MDA-MB-435 melanoma): 102%
growth (SW-620 colon): 107%
growth (MCF7 breast): 100%
growth (HCT-116 colon): 92.7%
growth (HCC-2998 colon): 105%
growth (KM12 colon): 105%

O=C(Nc1cccc([N+](=O)[O-])c1)c1cccc(C(=O)Nc2cccc([N+](=O)[O-])c2)c1
growth (BT-549 breast): -4.34% (active)
growth (MDA-MB-435 melanoma): 83.1%
growth (SW-620 colon): 92.8%
growth (MCF7 breast): 68.3%
growth (HCT-116 colon): 78.4%
growth (HCC-2998 colon): 88.2%
growth (KM12 colon): 87.6%

Oc1ccccc1/C=N\Nc1ccccc1
growth (BT-549 breast): 65.1%
growth (MDA-MB-435 melanoma): 28.6%
growth (SW-620 colon): 34.5%
growth (MCF7 breast): 61.1%
growth (HCT-116 colon): 68.6%
growth (HCC-2998 colon): 79.6%
growth (KM12 colon): 19.8%

CCOC(=O)C1C(=O)OC2CCCCC21 (centres undefined)
growth (BT-549 breast): 97.5%
growth (MDA-MB-435 melanoma): 114%
growth (SW-620 colon): 110%
growth (MCF7 breast): 95.4%
growth (HCT-116 colon): 101%
growth (HCC-2998 colon): 106%
growth (KM12 colon): 109%

Cc1c(C(N)=O)sc2c1c(=O)n(Cc1ccccc1)c1nnc(SCC(=O)Nc3ccc(Cl)cc3)n21
growth (BT-549 breast): 67.7%
growth (MDA-MB-435 melanoma): 40.7%
growth (SW-620 colon): 35.6%
growth (MCF7 breast): 31.6%
growth (HCT-116 colon): 2.83% (active)
growth (HCC-2998 colon): 18.1%
growth (KM12 colon): 55.3%

Fc1ccc(-c2nnc(-c3c(-c4ccc(F)cc4)nc4ncccn34)o2)cc1
growth (BT-549 breast): 99.9%
growth (MDA-MB-435 melanoma): 97%
growth (SW-620 colon): 108%
growth (MCF7 breast): 92.4%
growth (HCT-116 colon): 94.5%
growth (HCC-2998 colon): 111%
growth (KM12 colon): 103%

CC(=O)NC1(C(=O)O)CCCC1
growth (BT-549 breast): 118%
growth (MDA-MB-435 melanoma): 123%
growth (SW-620 colon): 103%
growth (MCF7 breast): 97.8%
growth (HCT-116 colon): 112%
growth (HCC-2998 colon): 138%
growth (KM12 colon): 119%

CCC(C)CC(CC)NCCN1CCN(C(CC)CC(C)CC)C1=S (centres undefined)
growth (BT-549 breast): 78.6%
growth (MDA-MB-435 melanoma): 26.8%
growth (SW-620 colon): 29.1%
growth (MCF7 breast): -60.9% (active)
growth (HCT-116 colon): 16.4%
growth (HCC-2998 colon): -45.6% (active)
growth (KM12 colon): 24.4%

O=C(CCc1nnc2sc(Cc3ccccc3Cl)nn12)c1nc2ccccc2[nH]1
growth (BT-549 breast): 96.7%
growth (MDA-MB-435 melanoma): 101%
growth (SW-620 colon): 98.8%
growth (MCF7 breast): 71.6%
growth (HCT-116 colon): 85.1%
growth (HCC-2998 colon): 102%
growth (KM12 colon): 95.8%

O=C(CSc1nc2c(n1Nc1ccccc1)-c1ccccc1SC2)Nc1nc(-c2ccc(Cl)cc2)cs1
growth (BT-549 breast): 93.9%
growth (MDA-MB-435 melanoma): 61%
growth (SW-620 colon): 28.2%
growth (MCF7 breast): 68.9%
growth (HCT-116 colon): 36.9%
growth (HCC-2998 colon): 102%
growth (KM12 colon): 48.5%

COc1cc(C2CC(=O)Nc3c2cc(Br)c2ccccc32)cc(Br)c1OC (centres undefined)
growth (BT-549 breast): 60.7%
growth (MDA-MB-435 melanoma): -29.6% (active)
growth (SW-620 colon): 17.6%
growth (MCF7 breast): 17.3%
growth (HCT-116 colon): -5.31% (active)
growth (HCC-2998 colon): 90.9%
growth (KM12 colon): 6.63% (active)

COc1ccc(-n2nc3c(c2-c2ccc(OC)c(OC)c2)-c2oncc2CC3)cc1
growth (BT-549 breast): 77.5%
growth (MDA-MB-435 melanoma): 78.6%
growth (SW-620 colon): 99%
growth (MCF7 breast): 80.8%
growth (HCT-116 colon): 87.9%
growth (HCC-2998 colon): 104%
growth (KM12 colon): 77.7%

CO[C@H]1/C=C/O[C@@]2(C)Oc3c(C)c(O)c4c(O)c(c(/C=N/N5CCN(C)CC5)c(O)c4c3C2=O)NC(=O)/C(C)=C\C=C\C(C)[C@H](O)[C@@H](C)[C@@H](O)[C@@H](C)[C@@H](OC(C)=O)[C@@H]1C (some centres undefined)
growth (BT-549 breast): 99.2%
growth (MDA-MB-435 melanoma): 103%
growth (SW-620 colon): 107%
growth (MCF7 breast): 98.7%
growth (HCT-116 colon): 101%
growth (HCC-2998 colon): 99.5%
growth (KM12 colon): 100%

CCN(CC)c1ccc(N=Nc2cc(Cl)ccc2Cl)c(NC(=O)CCC(=O)O)c1
growth (BT-549 breast): 120%
growth (MDA-MB-435 melanoma): 115%
growth (SW-620 colon): 105%
growth (MCF7 breast): 93.2%
growth (HCT-116 colon): 99.7%
growth (HCC-2998 colon): 107%
growth (KM12 colon): 101%

CCN1CCN(c2cc(-c3cn[nH]c3-c3cc(C)cc(OC)c3)nc(-c3cccnc3)n2)CC1
growth (BT-549 breast): 92.9%
growth (MDA-MB-435 melanoma): 81.2%
growth (SW-620 colon): 82.6%
growth (MCF7 breast): 82.6%
growth (HCT-116 colon): 38.4%
growth (HCC-2998 colon): 91.3%
growth (KM12 colon): 50.6%

O=C(CSCC(=O)N/N=C/c1ccccc1O)N/N=C\c1ccccc1O
growth (BT-549 breast): 1.06% (active)
growth (MDA-MB-435 melanoma): 50.9%
growth (SW-620 colon): 39.3%
growth (MCF7 breast): 19.5%
growth (HCT-116 colon): 16.6%
growth (HCC-2998 colon): 30.1%
growth (KM12 colon): 37.3%

CN(C)c1ccc2c(c1)/C(=N/O)c1ccccc1-2
growth (BT-549 breast): 91.7%
growth (MDA-MB-435 melanoma): -8.86% (active)
growth (SW-620 colon): 50.3%
growth (MCF7 breast): 19.9%
growth (HCT-116 colon): 39.4%
growth (HCC-2998 colon): 101%
growth (KM12 colon): 35.2%

COc1ccc2c(c1)C(=O)c1c-2c(OCCN(C)C)nc2cc(OC)ccc12
growth (BT-549 breast): 56.6%
growth (MDA-MB-435 melanoma): 18.5%
growth (SW-620 colon): -45.8% (active)
growth (MCF7 breast): -50% (active)
growth (HCT-116 colon): -76% (active)
growth (HCC-2998 colon): -88.8% (active)
growth (KM12 colon): -37.4% (active)

Clc1ccc2nc(Cl)c3ccccc3c2c1
growth (BT-549 breast): 89.6%
growth (MDA-MB-435 melanoma): 50.3%
growth (SW-620 colon): 78.3%
growth (MCF7 breast): 89.7%
growth (HCT-116 colon): 19.4%
growth (HCC-2998 colon): 89.3%
growth (KM12 colon): 55.7%

COc1cccc(/C=C2\COc3ccc(O)c(O)c3C2=O)c1OC
growth (BT-549 breast): 35.3%
growth (MDA-MB-435 melanoma): 9.09% (active)
growth (SW-620 colon): 4.8% (active)
growth (MCF7 breast): 16.7%
growth (HCT-116 colon): -48.4% (active)
growth (HCC-2998 colon): 78.6%
growth (KM12 colon): 12.9%

Cc1nn(-c2ccc(Cl)cc2)c2nc3c(nc12)C(=O)c1ccccc1-3
growth (BT-549 breast): 82%
growth (MDA-MB-435 melanoma): 67.5%
growth (SW-620 colon): 83.4%
growth (MCF7 breast): 49.1%
growth (HCT-116 colon): 39.9%
growth (HCC-2998 colon): 52.5%
growth (KM12 colon): 78.8%

c1ccc(N2CCN(c3nncc4ccccc34)CC2)nc1
growth (BT-549 breast): 104%
growth (MDA-MB-435 melanoma): 104%
growth (SW-620 colon): 104%
growth (MCF7 breast): 105%
growth (HCT-116 colon): 103%
growth (HCC-2998 colon): 117%
growth (KM12 colon): 104%

COc1cc(C2CC(c3ccc(C)cc3)=NN2C(C)=O)ccc1Oc1ccnc2cc(Cl)ccc12 (centres undefined)
growth (BT-549 breast): 59.1%
growth (MDA-MB-435 melanoma): 100%
growth (SW-620 colon): 66.3%
growth (MCF7 breast): 73.6%
growth (HCT-116 colon): 52.8%
growth (HCC-2998 colon): 83.3%
growth (KM12 colon): 85.3%

CSc1nc2c(c(=O)[nH]1)C(c1ccc(Cl)cc1)C1=C(N2)/C(=C/c2ccc(Cl)cc2)CNC1 (centres undefined)
growth (BT-549 breast): 24.8%
growth (MDA-MB-435 melanoma): 34.5%
growth (SW-620 colon): -9.84% (active)
growth (MCF7 breast): 13%
growth (HCT-116 colon): -69.5% (active)
growth (HCC-2998 colon): 17.3%
growth (KM12 colon): -24% (active)

O=C(CCc1nnc(Cn2cncn2)o1)c1nc2ccccc2[nH]1
growth (BT-549 breast): 112%
growth (MDA-MB-435 melanoma): 103%
growth (SW-620 colon): 113%
growth (MCF7 breast): 91%
growth (HCT-116 colon): 111%
growth (HCC-2998 colon): 112%
growth (KM12 colon): 114%

NS(=O)(=O)c1ccc(NC2=C(Cl)C(=O)c3ccccc3C2=O)cc1
growth (BT-549 breast): 84.4%
growth (MDA-MB-435 melanoma): 124%
growth (SW-620 colon): 95%
growth (MCF7 breast): 72.8%
growth (HCT-116 colon): 65%
growth (KM12 colon): 123%

CCOc1nc(-c2ccccc2)cc2c(O)c(-c3nnco3)[nH]c(=O)c12
growth (BT-549 breast): 41.6%
growth (MDA-MB-435 melanoma): 63.8%
growth (SW-620 colon): 32.2%
growth (MCF7 breast): 23.3%
growth (HCT-116 colon): 39.7%
growth (HCC-2998 colon): 61.5%
growth (KM12 colon): 48.9%

COc1cccc(CCC2C(=O)CCCC2=O)c1
growth (BT-549 breast): 109%
growth (MDA-MB-435 melanoma): 119%
growth (SW-620 colon): 112%
growth (MCF7 breast): 108%
growth (HCT-116 colon): 114%
growth (HCC-2998 colon): 115%
growth (KM12 colon): 106%

CCc1ccc(CCN2C(=O)c3ccccc3C2=O)nc1
growth (BT-549 breast): 116%
growth (MDA-MB-435 melanoma): 98.9%
growth (SW-620 colon): 107%
growth (MCF7 breast): 89.5%
growth (HCT-116 colon): 109%
growth (HCC-2998 colon): 112%
growth (KM12 colon): 103%

C/C(=N\N1CC(=O)NC1=O)c1ccc([N+](=O)[O-])o1
growth (BT-549 breast): 100%
growth (MDA-MB-435 melanoma): 88.5%
growth (SW-620 colon): 97.2%
growth (MCF7 breast): 85.6%
growth (HCT-116 colon): 106%
growth (KM12 colon): 96.3%

O=C1OCCCCCCCCCC#Cc2ccccc21
growth (BT-549 breast): 124%
growth (MDA-MB-435 melanoma): 104%
growth (SW-620 colon): 93.9%
growth (MCF7 breast): 164%
growth (HCT-116 colon): 70.4%
growth (KM12 colon): 136%
